For 10 compounds, Potency and outcome results are on record in PubChem BioAssay (Tox21).

Values joined by “and” are separate entries in the source; they are usually repeats but may differ in a detail not shown here. Identical values can stand only once. Inconclusive results are not listed. Some compounds were tested as several samples or in several runs, with calls that do not always agree. Active and inactive are the calls of the source. Unless noted, calls come from the whole dose curve; as a rule, active = well fitted curve in the direction sought with a large enough effect in the repeat runs; inconclusive = weak or mixed curves; inactive = no such curve, though single readings can be large; an effect the other way counts as inactive or inconclusive.

Experiment [1] in a line: qHTS assay to identify small molecule antagonists of the estrogen related receptor (ERR) signaling pathway from Tox21 library - cell viability counter screen (AID 1224834). Note: nearly all actives have a fitted effect of over 30% in size. Note: potency is the fitted concentration of half-maximal effect. The gist of the method: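 Seeded ERR cells were rested 6 h at 37 C/5% CO2 before compounds, positive and negative controls or DMSO were added. Incubation continued for 17.5 h, and viability was then quantified by CellTiter-Fluor fluorescence.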

For experiment [2], the target named is Luciferin 4-monooxygenase (Photinus pyralis) (UniProt P08659). The experiment is described as follows: qHTS assay to identify small molecule inhibitors of firefly luciferase (AID 1224835). Note: series mostly up to about 120 µM; nearly all actives have a fitted effect of over 25% in size. Summed up: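 Biochemical qHTS: compounds run as interplate titrations against purified firefly enzyme, with D-luciferin and ATP each at its KM concentration. Light output recorded by CCD imaging.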

Experiment [3] is described as follows: qHTS assay to identify small molecule agonists of the constitutive androstane receptor (CAR) signaling pathway - cell viability counter screen (AID 1224836). Note: nearly all actives have a fitted effect of over 45% in size. Note: potency is the fitted concentration of half-maximal effect. Summed up: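 Fluorescence from CellTiter-Fluor indicates live cells after 23 h exposure. The human hepatoma line expresses hCAR and a CYP2B6-2.2kb reporter. Incubation medium contains 0.75 uM PK11195 (final).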

Experiment [4] is described as follows: qHTS assay to identify small molecule antagonists of the estrogen related receptor signaling pathway with the pleiotropic PPARgamma coactivator (PGC) from Tox21 10K library - cell viability counter screen (AID 1224840; active = well fitted cell-killing curve with a large enough effect in the repeat runs, not every such curve was filed as active; note: nearly all actives have a fitted effect of over 40% in size; note: potency is the fitted concentration of half-maximal effect). Summed up:
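Seeded PGC/ERR cells (2,000/well, 6 h, 37 C/5% CO2) get compound by pin tool; 17.5 h incubation at 37 C; CellTiter-Fluor added, 30 min, fluorescence measured.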

Experiment [5] is described as follows: qHTS assay to identify small molecule antagonists of the estrogen related receptor signaling pathway with the pleiotropic PPARgamma coactivator (PGC) from Tox21 10K library (AID 1224841; call rule not given here; note: actives are mostly falling curves and most rising ones were filed inactive; nearly all actives have a fitted effect of over 50% in size; note: potency is the fitted concentration of half-maximal effect). Summed up: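 Test chemicals dissolved in DMSO were applied to pre-incubated (6 h) PGC/ERR cells at 2,000 cells/well for an 18 h, 37 C treatment; reporter luminescence was then read using One-Glo.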

Experiment [6] in a line: qHTS assay to identify small molecule agonists of the estrogen related receptor signaling pathway with the pleiotropic PPARgamma coactivator (PGC) from Tox21 10K library (AID 1224842). Note: nearly all actives have a fitted effect of over 15% in size. The gist of the method: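 PGC/ERR reporter cell line, 2,000 cells per well, incubated 6 h at 37 C before 23 nL compound in DMSO was added. After 18 h at 37 C, One-Glo luminescence read following 30 min at room temperature.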

In experiment [7] the target is Thyrotropin receptor (Homo sapiens) (UniProt P16473). In words: qHTS assay to identify small molecule agonists of the thyroid stimulating hormone receptor (TSHR) signaling pathway (AID 1224843; calls by dose curve; note: nearly all actives have a fitted effect of over 45% in size). Summed up: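 HEK293/TSHR, 800 cells/well; cpd 30 min RT; add cAMP-d2 + anti-cAMP-cryptate, 1 h RT; fluorescence read on plate reader. 15-pt titration, n=3.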
Experiment [8] can be described thus: qHTS assay to identify small molecule agonists of the hypoxia (HIF-1) signaling pathway - cell viability counter screen (AID 1224844; calls by dose curve; note: nearly all actives have a fitted effect of over 50% in size). Summed up:
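HRE-bla ME-180; 0.5% dFBS; cpd 17 h, 37C, 5% CO2; CellTiter-Glo lum., 30 min RT, post-FRET read, same wells.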

The nature of experiment [9]: qHTS assay to identify small molecule agonists of H2AX (AID 1224845; active = well fitted activation curve with a large enough effect in the signal ratio in the repeat runs, not every such curve was filed as active; the % refers to the signal ratio). Summed up:
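Wild-type CHO-K1 cells, plated overnight, exposed 3hr at 37C to 15 concentrations (0.76% DMSO final). Lysed, then HTRF anti-pH2AX (S139) cryptate and anti-H2AX-d2 antibodies, 24 hr room temperature; 665/620 nm emission read.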

Experiment [10] in a line: qHTS assay to identify small molecule agonists of the hypoxia (HIF-1) signaling pathway (AID 1224846; active = well fitted activation curve with a large enough effect in the signal ratio in the repeat runs, not every such curve was filed as active; the % refers to the signal ratio). The gist of the method:
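Reporter induction in HRE-bla ME-180 cells is taken as agonism: cells sit 5 hrs after plating, receive compounds or DMSO only, incubate 17 hrs at 37C under 5% CO2, and are loaded with CCF4-AM for beta-lactamase FRET measurement.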

The nature of experiment [11]: qHTS assay to identify small molecule agonists of H2AX - cell viability counter screen (AID 1224847; calls by dose curve; note: top concentration of the series differs between compounds; nearly all actives have a fitted effect of over 30% in size). The gist of the method:
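Viability of CHO-K1 (wild type) cells after 3 hr compound exposure was measured by CellTiter-Glo luminescence.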

Experiment [12] can be described thus: qHTS assay to identify small molecule antagonists of the estrogen related receptor (ERR) signaling pathway from Tox21 library (AID 1224848). Note: nearly all actives have a fitted effect of over 50% in size. Summed up: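 Compounds dissolved in DMSO are pin-transferred onto ERR reporter cells (2,000 per well) that have settled for 6 h at 37 C. Plates then incubate 18 h at 37 C before ONE-Glo luciferase reagent and a luminescence read 30 min later.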

Experiment [13] is described as follows: qHTS assay to identify small molecule agonists of the estrogen related receptor (ERR) signaling pathway from Tox21 library (AID 1224849; calls by dose curve; note: nearly all actives have a fitted effect of over 15% in size). The gist of the method:
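Tox21 compounds tested for ERR agonism in an NTP reporter cell line: 18 h treatment at 37 C, then ONE-Glo luminescence.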

Experiment [14] in a line: qHTS RealTime-Glo MT Cell Viability Assay in HepG2 cells - 24 hour (AID 1224867). Note: nearly all actives have a fitted effect of over 50% in size. Summed up: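 Compound treatment began 5 h after plating HepG2 cells (600/well) with NanoLuc luciferase and prosubstrate. Plates stayed at 37 C for 40 h; luminescence was captured at six time points, 0 h through 40 h.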
Experiment [15] can be described thus: qHTS RealTime-Glo MT Cell Viability Assay in HEK293 cells - 32 hour (AID 1224868). Note: nearly all actives have a fitted effect of over 50% in size. Note: potency is the fitted concentration of half-maximal effect. The gist of the method:
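Quantitative high-throughput screen of the Tox21 10K library in HEK293: cells and RealTime-Glo reagents plated together, compound added at 5 h, luminescence monitored through 40 h at 37 C.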

Experiment [16] is described as follows: A CellTox Green Cytotoxicity Assay to monitor cytotoxicity in HEK293 cells - 0 hour (AID 1224869). Note: nearly all actives have a fitted effect of over 50% in size. The gist of the method: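 Tox21 screen in HEK293: membrane-impermeant cyanine dye fluoresces on binding dead-cell DNA; compound pinned 5 h post-seeding, plates held at 37 C, signal read repeatedly through 40 h.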
A short description of experiment [17]: qHTS assay to identify small molecule antagonists of the constitutive androstane receptor (CAR) signaling pathway - cell viability counter screen (AID 1224837). Note: nearly all actives have a fitted effect of over 45% in size. Note: potency is the fitted concentration of half-maximal effect. Summed up: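 To flag cytotoxic false antagonists, HepG2 hCAR/CYP2B6-2.2kb cells were treated 23 hr with 15-concentration compound series and 50 nM CITCO at 37 C/5% CO2; CellTiter-Fluor fluorescence was the measured end point.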

Experiment [18] deals with Nuclear receptor subfamily 1 group I member 3 (Homo sapiens) (UniProt Q14994). In words: qHTS assay to identify small molecule antagonists of the constitutive androstane receptor (CAR) signaling pathway (AID 1224838).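 Note: HepG2 cells stably expressing hCAR with CYP2B6 luciferase reporter stimulated by CITCO; nearly all actives have a fitted effect of over 40% in size.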 The gist of the method:
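Human hepatoma HepG2 cells expressing hCAR and a CYP2B6 promoter (2.2 kb) luciferase construct; compound titration (15 points) with 50 nM CITCO final, 24 h at 37 C/5% CO2; luminescence via ONE-Glo after 30 min at room temperature.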

For experiment [19] the target is unchanged. In words: qHTS assay to identify small molecule agonists of the constitutive androstane receptor (CAR) signaling pathway (AID 1224839).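 Note: HepG2 cells stably carrying human CAR and a CYP2B6 luciferase reporter; series mostly up to about 92 µM; nearly all actives have a fitted effect of over 15% in size.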 Summed up:
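Stable hCAR/CYP2B6-2.2kb HepG2 line in DMEM with 10% FBS; compounds (15 concentrations) and 0.75 uM PK11195 final, 24 h at 37 C/5% CO2, then ONE-Glo luminescence after 30 min.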

Chain of Thyrotropin receptor (Homo sapiens) (P16473 whole entry, looked up): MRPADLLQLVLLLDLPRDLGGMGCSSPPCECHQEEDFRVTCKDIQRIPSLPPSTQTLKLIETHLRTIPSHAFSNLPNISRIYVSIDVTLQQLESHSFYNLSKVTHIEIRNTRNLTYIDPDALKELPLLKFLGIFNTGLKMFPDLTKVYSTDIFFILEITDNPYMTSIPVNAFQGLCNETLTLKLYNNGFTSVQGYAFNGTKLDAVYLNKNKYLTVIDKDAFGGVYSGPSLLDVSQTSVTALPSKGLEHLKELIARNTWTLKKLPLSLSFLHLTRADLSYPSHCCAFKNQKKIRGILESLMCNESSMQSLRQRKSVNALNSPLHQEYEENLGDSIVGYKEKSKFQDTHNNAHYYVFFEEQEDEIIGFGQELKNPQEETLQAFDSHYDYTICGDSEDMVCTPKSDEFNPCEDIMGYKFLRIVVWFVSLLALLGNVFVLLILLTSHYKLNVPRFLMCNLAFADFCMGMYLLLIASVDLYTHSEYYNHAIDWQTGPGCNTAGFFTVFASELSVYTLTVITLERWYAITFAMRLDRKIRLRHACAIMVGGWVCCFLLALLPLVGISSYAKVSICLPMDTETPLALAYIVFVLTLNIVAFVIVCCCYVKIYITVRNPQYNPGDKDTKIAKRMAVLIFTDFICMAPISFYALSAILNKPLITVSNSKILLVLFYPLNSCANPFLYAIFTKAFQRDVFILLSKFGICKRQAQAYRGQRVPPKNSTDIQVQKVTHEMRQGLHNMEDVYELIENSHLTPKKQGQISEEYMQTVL
Chain of Nuclear receptor subfamily 1 group I member 3 (Homo sapiens) (Q14994 whole entry, looked up): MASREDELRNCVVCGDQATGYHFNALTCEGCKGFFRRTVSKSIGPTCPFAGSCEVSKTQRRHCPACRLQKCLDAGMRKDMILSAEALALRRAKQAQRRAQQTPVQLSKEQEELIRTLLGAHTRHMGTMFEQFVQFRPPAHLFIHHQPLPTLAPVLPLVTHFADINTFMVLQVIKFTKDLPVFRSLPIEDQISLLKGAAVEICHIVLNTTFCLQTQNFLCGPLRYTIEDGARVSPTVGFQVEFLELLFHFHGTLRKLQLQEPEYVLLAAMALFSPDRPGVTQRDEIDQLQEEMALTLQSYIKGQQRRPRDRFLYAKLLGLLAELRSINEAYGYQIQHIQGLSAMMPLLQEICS
Chain of Luciferin 4-monooxygenase (Photinus pyralis) (P08659 whole entry, looked up): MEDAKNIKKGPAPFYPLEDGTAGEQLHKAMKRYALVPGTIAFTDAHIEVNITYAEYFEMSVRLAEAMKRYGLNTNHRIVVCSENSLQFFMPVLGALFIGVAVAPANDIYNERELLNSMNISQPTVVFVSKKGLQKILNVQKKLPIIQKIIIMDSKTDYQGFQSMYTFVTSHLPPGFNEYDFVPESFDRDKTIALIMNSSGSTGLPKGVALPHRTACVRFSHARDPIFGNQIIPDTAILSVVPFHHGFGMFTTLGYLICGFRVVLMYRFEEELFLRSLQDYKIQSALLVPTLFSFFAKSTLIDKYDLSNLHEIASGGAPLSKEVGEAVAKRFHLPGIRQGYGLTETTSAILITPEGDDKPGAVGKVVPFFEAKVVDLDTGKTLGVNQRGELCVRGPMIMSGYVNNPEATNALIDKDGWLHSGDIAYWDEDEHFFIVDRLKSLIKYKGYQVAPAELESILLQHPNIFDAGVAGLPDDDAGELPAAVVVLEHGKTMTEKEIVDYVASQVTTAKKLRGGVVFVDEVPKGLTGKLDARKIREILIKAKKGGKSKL

For the compound `CCc1ccccc1CC`, the Potency entry in [1], in [2], in [3], in [4], in experiment [5] and in experiment [14] was “inactive” throughout. Besides, in experiment [15], the Potency result was “inactive”. Also, the compound was classed as inactive in [6], in experiment [7], in experiment [8], in experiment [9], in experiment [10] and in experiment [11]. Further, the compound was called inactive in experiment [12], in experiment [13] and in experiment [16].
On to `COc1ccc(CCC(C)=O)cc1`, for which the Potency result in [1], in experiment [2], in experiment [3], in experiment [17], in [4] and in experiment [14] was “inactive” throughout. Besides, the Potency result in experiment [15] is “inactive”. In addition, the result in experiment [8], in experiment [9], in experiment [10] and in experiment [16] was inactive.
Turning to `N#Cc1ccccc1`, the Potency result in experiment [2], in experiment [3], in experiment [17], in experiment [19], in [4] and in experiment [5] was “inactive” throughout. The Potency result in experiment [14] and in [15] was “inactive” in each case. Moreover, the call in experiment [18], in [6], in experiment [7], in [8], in experiment [9] and in experiment [10] was inactive. The outcome in experiment [11], in experiment [12], in experiment [13] and in experiment [16] was inactive.
With `C=C(C)C(=O)OCC(C)C`, the Potency result in [1], in experiment [2], in [3], in [4], in [14] and in experiment [15] was “inactive” throughout. Further, the compound was classed as inactive in [7], in [8], in experiment [9], in [10], in experiment [11] and in experiment [16].
Regarding `CC1(C)CC(N)CC(C)(CN)C1` (configuration not stated), the Potency result in experiment [1], in [2], in [3], in experiment [4] and in experiment [15] was “inactive” in each case. In addition, the compound was called inactive in experiment [7], in experiment [8], in experiment [9], in experiment [10], in [11] and in experiment [16].
With `C=CC(C)CCCC(C)(C)O` (configuration not stated), the Potency result in experiment [1], in experiment [2], in [3], in experiment [19], in experiment [4] and in experiment [14] was “inactive” in each case. For the same compound, in experiment [15], the Potency entry is “inactive”. In addition, the outcome in [18], in experiment [8], in experiment [9], in experiment [10], in experiment [11] and in experiment [16] was inactive.
With `O=C(O)c1ccc(C(=O)O)c(C(=O)O)c1`, the Potency result in [2], in experiment [3], in experiment [17], in experiment [19], in experiment [4] and in [5] was “inactive” each time. In addition, the Potency entry in [15] was “inactive”. For the same compound, the result in experiment [18], in experiment [6], in experiment [7], in experiment [8], in experiment [9] and in experiment [12] was inactive. Moreover, the compound was classed as inactive in [13] and in experiment [16].
Consider `CNC(=S)N(C)C`, for which the Potency entry in [1], in experiment [2], in [3], in [19], in experiment [4] and in experiment [14] was “inactive” in each case. Also, the outcome in experiment [18], in experiment [8], in experiment [9], in [10], in [11] and in [16] was inactive. Besides, in [15], the Potency entry is “inactive and 11.6 µM (active)”.
As to `O=S(=O)(O)c1ccccc1`, the Potency entry in experiment [1], in experiment [3], in [17], in experiment [4], in experiment [5] and in experiment [15] was “inactive” throughout. Also, the compound was called inactive in experiment [6], in experiment [7], in [8], in experiment [9], in experiment [10] and in experiment [12]. Also, the outcome in experiment [13] and in experiment [16] was inactive.
For the compound `O=S(=O)(O)c1ccc(N=Nc2c(O)ccc3cc(S(=O)(=O)O)ccc23)cc1`, the Potency was 30.8 µM (active) and 54.5 µM (active) in experiment [1]; 54.7 µM (active) and 30.6 µM (active) in experiment [3]; 54.7 µM (active) and 27.3 µM (active) in experiment [17]; 48.6 µM (active) in experiment [4]; 27.4 µM (active) and inactive in experiment [5]. The compound was classed as inactive in [18], in [6], in [8], in [10], in experiment [12] and in experiment [13]. In addition, in experiment [16], the call was inactive. The Potency entry in experiment [19] and in experiment [15] was “inactive” each time.
